Data on 10 molecules can be found in PubChem BioAssay (NCATS).

Results filed as inconclusive are left out. Entries that show only a call come without a potency. Active and inactive are the calls of the source. Calls come from the whole dose curve; as a rule, active = well fitted inhibition curve with a large enough effect; inconclusive = small, poorly fitted or top-dose-only effect; inactive = flat fitted curve, though single readings scatter.
Potency is the fitted concentration of half-maximal effect.

In the first experiment the test system is DFO2036. Kind of experiment: qHTS profiling for inhibitors of Plasmodium falciparum proliferation (AID 504749). Note: nearly all actives have a fitted effect of over 60% in size. To be noted: P. falciparum in erythrocytes, SYBR Green DNA, 72 h; series mostly up to 28.7 µM. Summed up: (§1)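 Readout was DNA-dye fluorescence from lysed cultures, ex 485/em 535 nm. Parasitized red cells had grown 72 h with compound; data scaled between 0.29 uM artemisinin and DMSO wells and corrected using vehicle-only plates.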
Consider `CO/N=C(/C(=O)N[C@@H]1C(=O)N2C(C(=O)O)=CCS[C@H]12)c1csc(N)n1`, for which the Potency result is “inactive”.
Turning to `Cc1cc(CC(C)CC(C)(C)C)n(O)c(=O)c1` (stereo not drawn), the Potency is 1780 nM (active).
Same read-out and setting: the entry for `CC1CCC(C(C)C)C(OC(=O)c2ccccc2O)C1` (stereo not drawn) is “inactive”; for `CO[C@@H]1[C@@H](OC2OC(C)C(OC3CC(C)(O)C(OC(=O)CC(C)C)C(C)O3)C(N(C)C)C2O)[C@@H](CC=O)C[C@@H](C)C(=O)/C=C\C2O[C@H]2C[C@@H](C)OC(=O)C[C@H]1OC(C)=O` (stereo partly drawn) it is 10000 nM (active); for `CCC(=O)O[C@@H](OP(=O)(CCCCc1ccccc1)CC(=O)N1C[C@H](C2CCCCC2)C[C@H]1C(=O)O)C(C)C` (stereo partly drawn) it is “inactive”.
Regarding `CC(=O)O[C@@]12CO[C@@H]1C[C@H](O)[C@@]1(C)C(=O)[C@H](O)C3=C(C)[C@@H](OC(=O)C(O)[C@@H](NC(=O)OC(C)(C)C)c4ccccc4)C[C@@](O)([C@@H](OC(=O)c4ccccc4)[C@H]21)C3(C)C` (stereo partly drawn), the Potency is 22.4 nM (active).
For `CC1(C)S[C@@H]2[C@H](NC(=O)COc3ccccc3)C(=O)N2[C@H]1C(=O)O`, the Potency result was “inactive”.
On to `CCN1/C(=C/C=C/C=C/c2sc3ccccc3[n+]2CC)Sc2ccccc21`, for which the Potency was 3550 nM (active).
On to `O=NCc1ccc([N+](=O)[O-])o1`, for which the Potency result is “inactive”.

Another experiment deals with DIV14. The description is as above. To be noted: P. falciparum in erythrocytes, SYBR Green DNA, 72 h; series mostly up to 28.7 µM. Put shortly:
as §1
As to `Cc1cc(CC(C)CC(C)(C)C)n(O)c(=O)c1` (stereo not drawn), the Potency is 1510 nM (active).
For `CC1CCC(C(C)C)C(OC(=O)c2ccccc2O)C1` (stereo not drawn), the Potency entry is “inactive”.
Consider `CO[C@@H]1[C@@H](OC2OC(C)C(OC3CC(C)(O)C(OC(=O)CC(C)C)C(C)O3)C(N(C)C)C2O)[C@@H](CC=O)C[C@@H](C)C(=O)/C=C\C2O[C@H]2C[C@@H](C)OC(=O)C[C@H]1OC(C)=O` (stereo partly drawn), for which the Potency is 12000 nM (active).
For `CCC(=O)O[C@@H](OP(=O)(CCCCc1ccccc1)CC(=O)N1C[C@H](C2CCCCC2)C[C@H]1C(=O)O)C(C)C` (stereo partly drawn), the Potency result is “inactive”.
As for `CC(=O)O[C@@]12CO[C@@H]1C[C@H](O)[C@@]1(C)C(=O)[C@H](O)C3=C(C)[C@@H](OC(=O)C(O)[C@@H](NC(=O)OC(C)(C)C)c4ccccc4)C[C@@](O)([C@@H](OC(=O)c4ccccc4)[C@H]21)C3(C)C` (stereo partly drawn), the Potency was 1200 nM (active).
For the molecule `CC1(C)S[C@@H]2[C@H](NC(=O)COc3ccccc3)C(=O)N2[C@H]1C(=O)O`, the Potency entry was “inactive”.
Still for that read-out and setting: the result for `CCN1/C(=C/C=C/C=C/c2sc3ccccc3[n+]2CC)Sc2ccccc21` reads 8490 nM (active); that for `Nc1nc(Cl)nc2c1ncn2C1CC(O)C(CO)O1` (stereo not drawn), “inactive”.

The next experiment relates to DIV17. The description is as above. The following applies: P. falciparum in erythrocytes, SYBR Green DNA, 72 h; series mostly up to 28.7 µM. Put shortly: as §1
As for `CO/N=C(/C(=O)N[C@@H]1C(=O)N2C(C(=O)O)=CCS[C@H]12)c1csc(N)n1`, the Potency entry is “inactive”.
As for `Cc1cc(CC(C)CC(C)(C)C)n(O)c(=O)c1` (stereo not drawn), the Potency is 1510 nM (active).
Consider `CC1CCC(C(C)C)C(OC(=O)c2ccccc2O)C1` (stereo not drawn), for which the Potency result was “inactive”.
In the case of `CO[C@@H]1[C@@H](OC2OC(C)C(OC3CC(C)(O)C(OC(=O)CC(C)C)C(C)O3)C(N(C)C)C2O)[C@@H](CC=O)C[C@@H](C)C(=O)/C=C\C2O[C@H]2C[C@@H](C)OC(=O)C[C@H]1OC(C)=O` (stereo partly drawn), the Potency was 10700 nM (active).
As to `CCC(=O)O[C@@H](OP(=O)(CCCCc1ccccc1)CC(=O)N1C[C@H](C2CCCCC2)C[C@H]1C(=O)O)C(C)C` (stereo partly drawn), the Potency result was “inactive”.
Consider `CC(=O)O[C@@]12CO[C@@H]1C[C@H](O)[C@@]1(C)C(=O)[C@H](O)C3=C(C)[C@@H](OC(=O)C(O)[C@@H](NC(=O)OC(C)(C)C)c4ccccc4)C[C@@](O)([C@@H](OC(=O)c4ccccc4)[C@H]21)C3(C)C` (stereo partly drawn), for which the Potency was 1350 nM (active).
Consider `CC1(C)S[C@@H]2[C@H](NC(=O)COc3ccccc3)C(=O)N2[C@H]1C(=O)O`, for which the Potency entry is “inactive”.
On to `CCN1/C(=C/C=C/C=C/c2sc3ccccc3[n+]2CC)Sc2ccccc21`, for which the Potency was 9530 nM (active).
As to `Nc1nc(Cl)nc2c1ncn2C1CC(O)C(CO)O1` (stereo not drawn), the Potency entry was “inactive”.

A further experiment concerns DIV30. The description is as above. The following applies: P. falciparum in erythrocytes, SYBR Green DNA, 72 h; series mostly up to 28.7 µM. Put shortly: as §1
`CO/N=C(/C(=O)N[C@@H]1C(=O)N2C(C(=O)O)=CCS[C@H]12)c1csc(N)n1`: the Potency result was “inactive”.
Take `Cc1cc(CC(C)CC(C)(C)C)n(O)c(=O)c1` (stereo not drawn): the Potency is 3790 nM (active).
Regarding `CC1CCC(C(C)C)C(OC(=O)c2ccccc2O)C1` (stereo not drawn), the Potency result is “inactive”.
Regarding `CCC(=O)O[C@@H](OP(=O)(CCCCc1ccccc1)CC(=O)N1C[C@H](C2CCCCC2)C[C@H]1C(=O)O)C(C)C` (stereo partly drawn), the Potency entry is “inactive”.
In the case of `CC(=O)O[C@@]12CO[C@@H]1C[C@H](O)[C@@]1(C)C(=O)[C@H](O)C3=C(C)[C@@H](OC(=O)C(O)[C@@H](NC(=O)OC(C)(C)C)c4ccccc4)C[C@@](O)([C@@H](OC(=O)c4ccccc4)[C@H]21)C3(C)C` (stereo partly drawn), the Potency was 53.6 nM (active).
For `CC1(C)S[C@@H]2[C@H](NC(=O)COc3ccccc3)C(=O)N2[C@H]1C(=O)O`, the Potency entry is “inactive”.
For `CCN1/C(=C/C=C/C=C/c2sc3ccccc3[n+]2CC)Sc2ccccc21`, the Potency is 12000 nM (active).
Still for that read-out and setting: the entry for `Nc1nc(Cl)nc2c1ncn2C1CC(O)C(CO)O1` (stereo not drawn) is “inactive”.

Another experiment concerns Dd2. Described as above. To be noted: P. falciparum in erythrocytes, SYBR Green DNA, 72 h; series mostly up to 28.7 µM. Put shortly: as §1
Turning to `CO/N=C(/C(=O)N[C@@H]1C(=O)N2C(C(=O)O)=CCS[C@H]12)c1csc(N)n1`, the Potency entry is “inactive”.
Consider `Cc1cc(CC(C)CC(C)(C)C)n(O)c(=O)c1` (stereo not drawn), for which the Potency was 7940 nM (active).
With `CC1CCC(C(C)C)C(OC(=O)c2ccccc2O)C1` (stereo not drawn), the Potency result is “inactive”.
Same read-out and setting: the figure for `CO[C@@H]1[C@@H](OC2OC(C)C(OC3CC(C)(O)C(OC(=O)CC(C)C)C(C)O3)C(N(C)C)C2O)[C@@H](CC=O)C[C@@H](C)C(=O)/C=C\C2O[C@H]2C[C@@H](C)OC(=O)C[C@H]1OC(C)=O` (stereo partly drawn) is 891 nM (active).
As to `CCC(=O)O[C@@H](OP(=O)(CCCCc1ccccc1)CC(=O)N1C[C@H](C2CCCCC2)C[C@H]1C(=O)O)C(C)C` (stereo partly drawn), the Potency result is “inactive”.
As to `CC(=O)O[C@@]12CO[C@@H]1C[C@H](O)[C@@]1(C)C(=O)[C@H](O)C3=C(C)[C@@H](OC(=O)C(O)[C@@H](NC(=O)OC(C)(C)C)c4ccccc4)C[C@@](O)([C@@H](OC(=O)c4ccccc4)[C@H]21)C3(C)C` (stereo partly drawn), the Potency was 10 nM (active).
With `CC1(C)S[C@@H]2[C@H](NC(=O)COc3ccccc3)C(=O)N2[C@H]1C(=O)O`, the Potency result is “inactive”.
Regarding `CCN1/C(=C/C=C/C=C/c2sc3ccccc3[n+]2CC)Sc2ccccc21`, the Potency is 2240 nM (active).
On the same count and under the same terms, the result for `O=NCc1ccc([N+](=O)[O-])o1` reads “inactive”.
